About 2,000 (36%) of roughly 5,500 compounds were called active. Another 18% or so got no clear call; they are omitted. Cut-off read from the data, not from the text of the source: active = normalized growth mostly below about 0.91 (no sharp cut-off); inconclusive = no clear call, values can overlap the other calls; inactive = mostly above about 0.92. The list shows a part of the results.
Experiment: chemical genetic growth profiling, strain panel (AID 1159580);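 note: tested at 20 µM; growth read once vehicle control cultures reached saturation at 30 °C; 1 = growth at the plate median or of vehicle wells; lower values mean less growth of the strain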
Settings: growth OD

Measured: normalized growth

CC(C)CC1C(=O)N2CCC[C@H]2C2(O)O[C@](NC(=O)C3C=C4c5cccc6[nH]c(Br)c(c56)C[C@H]4N(C)C3)(C(C)C)C(=O)N12 (stereo partly specified)
inactive: S. cerevisiae deletion strains, locus YKL009W, strain mrt4, stronger effect = lower value 0.983 | S. cerevisiae deletion strains, locus YKL068W, stronger effect = lower value 0.97 | S. cerevisiae deletion strains, locus YKL085W, strain MDH1 (second series), stronger effect = lower value 0.963 | S. cerevisiae deletion strains, locus YKL085W, strain MDH1, stronger effect = lower value 0.963 | S. cerevisiae deletion strains, locus YKL160W, strain elf1, stronger effect = lower value 0.993 | S. cerevisiae deletion strains, locus YKL190W, strain CNB1, stronger effect = lower value 0.979 | S. cerevisiae deletion strains, locus YKR001C, strain vps1, stronger effect = lower value 0.989 | S. cerevisiae deletion strains, locus YKR026C, strain gcn3, stronger effect = lower value 0.998 | S. cerevisiae deletion strains, locus YKR091W, strain srl3, stronger effect = lower value 0.979 | S. cerevisiae deletion strains, locus YLL001W, strain dnm1, stronger effect = lower value 0.988 | S. cerevisiae deletion strains, locus YLL026W, stronger effect = lower value 0.977 | S. cerevisiae deletion strains, locus YLL041C, strain sdh2, stronger effect = lower value 0.982 | S. cerevisiae deletion strains, locus YLR027C, strain aat2, stronger effect = lower value 0.977 | S. cerevisiae deletion strains, locus YLR039C, strain RIC1, stronger effect = lower value 0.905 | S. cerevisiae deletion strains, locus YLR058C, strain SHM2, stronger effect = lower value 0.988 | S. cerevisiae deletion strains, locus YLR102C, strain apc9, stronger effect = lower value 0.973 | S. cerevisiae deletion strains, locus YLR113W, strain HOG1, stronger effect = lower value 0.945 | S. cerevisiae deletion strains, locus YLR221C, strain rsa3, stronger effect = lower value 0.983 | S. cerevisiae deletion strains, locus YLR258W, strain gsy2, stronger effect = lower value 0.997 | S. cerevisiae deletion strains, locus YLR262C, strain YPT6 (second series), stronger effect = lower value 0.944 | S. cerevisiae deletion strains, locus YLR262C, strain YPT6, stronger effect = lower value 0.951 | S. cerevisiae deletion strains, locus YLR268W, strain sec22, stronger effect = lower value 0.98 | S. cerevisiae deletion strains, locus YLR320W, strain mms22, stronger effect = lower value 0.982 | S. cerevisiae deletion strains, locus YLR330W, strain CHS5, stronger effect = lower value 0.975 | S. cerevisiae deletion strains, locus YLR342W, strain FKS1 (second series), stronger effect = lower value 0.995 | S. cerevisiae deletion strains, locus YLR342W, strain FKS1, stronger effect = lower value 0.983 | S. cerevisiae deletion strains, locus YLR357W, strain rsc2, stronger effect = lower value 0.933 | S. cerevisiae deletion strains, locus YLR370C, strain arc18, stronger effect = lower value 0.966 | S. cerevisiae deletion strains, locus YLR371W, strain rom2, stronger effect = lower value 0.977 | S. cerevisiae deletion strains, locus YLR384C, strain iki3, stronger effect = lower value 0.987 | S. cerevisiae deletion strains, locus YLR418C, strain cdc73, stronger effect = lower value 0.978 | S. cerevisiae deletion strains, locus YML016C, strain PPZ1, stronger effect = lower value 0.983 | S. cerevisiae deletion strains, locus YML032C, strain rad52, stronger effect = lower value 0.982 | S. cerevisiae deletion strains, locus YML120C, strain ndi1, stronger effect = lower value 0.992 | S. cerevisiae deletion strains, locus YML124C, strain tub3, stronger effect = lower value 0.973 | S. cerevisiae deletion strains, locus YMR058W, strain fet3, stronger effect = lower value 0.973 | S. cerevisiae deletion strains, locus YMR078C, strain ctf18, stronger effect = lower value 0.98 | S. cerevisiae deletion strains, locus YMR125W, strain sto1, stronger effect = lower value 0.99 | S. cerevisiae deletion strains, locus YMR129W, stronger effect = lower value 0.977 | S. cerevisiae deletion strains, locus YMR205C, strain PFK2, stronger effect = lower value 0.97 | S. cerevisiae deletion strains, locus YMR223W, strain ubp8, stronger effect = lower value 0.986 | S. cerevisiae deletion strains, locus YMR231W, strain pep5, stronger effect = lower value 0.99 | S. cerevisiae deletion strains, locus YMR263W, strain SAP30, stronger effect = lower value 0.981 | S. cerevisiae deletion strains, locus YMR307W, strain GAS1, stronger effect = lower value 1.07 | S. cerevisiae deletion strains, locus YNL067W, strain RPL9B, stronger effect = lower value 0.988 | S. cerevisiae deletion strains, locus YNL071W, strain lat1, stronger effect = lower value 0.993 | S. cerevisiae deletion strains, locus YNL128W, strain TEP1, stronger effect = lower value 0.97 | S. cerevisiae deletion strains, locus YNL153C, strain GIM3, stronger effect = lower value 0.986 | S. cerevisiae deletion strains, locus YNL183C, strain NPR1, stronger effect = lower value 0.938 | S. cerevisiae deletion strains, locus YNL209W, strain ssb2, stronger effect = lower value 0.989 | S. cerevisiae deletion strains, locus YNL233W, strain BNI4, stronger effect = lower value 0.986 | S. cerevisiae deletion strains, locus YNL248C, strain rpa49, stronger effect = lower value 0.993 | S. cerevisiae deletion strains, locus YNL250W, strain rad50, stronger effect = lower value 0.952 | S. cerevisiae deletion strains, locus YNL271C, strain bni1, stronger effect = lower value 0.976 | S. cerevisiae deletion strains, locus YNL298W, strain CLA4, stronger effect = lower value 0.986 | S. cerevisiae deletion strains, locus YNL307C, strain MCK1, stronger effect = lower value 0.981 | S. cerevisiae deletion strains, locus YNL322C, strain KRE1 (second series), stronger effect = lower value 0.992 | S. cerevisiae deletion strains, locus YNL322C, strain KRE1, stronger effect = lower value 0.978 | S. cerevisiae deletion strains, locus YNR049C, strain mso1, stronger effect = lower value 0.971 | S. cerevisiae deletion strains, locus YNR052C, strain pop2, stronger effect = lower value 1 | S. cerevisiae deletion strains, locus YOL006C, strain TOP1, stronger effect = lower value 1.02 | S. cerevisiae deletion strains, locus YOL012C, strain htz1 0.94 | S. cerevisiae deletion strains, locus YOL147C, strain pex11, stronger effect = lower value 0.969 | S. cerevisiae deletion strains, locus YOR001W, strain rrp6, stronger effect = lower value 0.997 | S. cerevisiae deletion strains, locus YOR061W, strain CKA2, stronger effect = lower value 0.98 | S. cerevisiae deletion strains, locus YOR069W, strain VPS5, stronger effect = lower value 0.983 | S. cerevisiae deletion strains, locus YOR070C, strain gyp1, stronger effect = lower value 0.985 | S. cerevisiae deletion strains, locus YOR080W, strain dia2, stronger effect = lower value 0.974 | S. cerevisiae deletion strains, locus YOR083W, strain WHI5, stronger effect = lower value 0.995 | S. cerevisiae deletion strains, locus YOR106W, strain vam3, stronger effect = lower value 1.07 | S. cerevisiae deletion strains, locus YOR136W, strain idh2, stronger effect = lower value 0.987 | S. cerevisiae deletion strains, locus YOR144C, strain elg1, stronger effect = lower value 0.979 | S. cerevisiae deletion strains, locus YOR184W, strain ser1, stronger effect = lower value 0.995 | S. cerevisiae deletion strains, locus YOR231W, strain MKK1, stronger effect = lower value 0.981 | S. cerevisiae deletion strains, locus YOR265W, strain rbl2, stronger effect = lower value 0.971 | S. cerevisiae deletion strains, locus YOR270C, strain vph1, stronger effect = lower value 1.07 | S. cerevisiae deletion strains, locus YOR290C, strain snf2, stronger effect = lower value 0.977 | S. cerevisiae deletion strains, locus YOR316C, strain cot1, stronger effect = lower value 0.976 | S. cerevisiae deletion strains, locus YPL051W, strain arl3, stronger effect = lower value 0.985 | S. cerevisiae deletion strains, locus YPL055C, strain LGE1, stronger effect = lower value 1 | S. cerevisiae deletion strains, locus YPL078C, strain atp4, stronger effect = lower value 0.984 | S. cerevisiae deletion strains, locus YPL106C, strain sse1, stronger effect = lower value 0.941 | S. cerevisiae deletion strains, locus YPL240C, strain hsp82, stronger effect = lower value 0.99 | S. cerevisiae deletion strains, locus YPL241C, strain CIN2, stronger effect = lower value 0.988 | S. cerevisiae deletion strains, locus YPL256C, strain CLN2, stronger effect = lower value 0.99 | S. cerevisiae deletion strains, locus YPR119W, strain clb2, stronger effect = lower value 0.988 | S. cerevisiae deletion strains, locus YPR141C, strain kar3, stronger effect = lower value 0.938 | S. cerevisiae deletion strains, locus YPR163C, strain tif3, stronger effect = lower value 0.975 | S. cerevisiae deletion strains, locus YPR167C, strain met16, stronger effect = lower value 0.97 | S. cerevisiae deletion strains, strain wtn01, stronger effect = lower value 0.975 | S. cerevisiae strains, strain wild type, stronger effect = lower value 0.983

From PubChem BioAssay AID1159580 (chemical genetic matrix, 2015)
